Source: PubChem BioAssay (EPA / NIEHS)
Several values for one entry are separate records, joined by “and”; a condition that tells them apart may be missing. Equal values may be shown once. Inconclusive results are not listed. More than one record can exist for a structure, and the calls need not agree. Activity calls are given as the source filed them. How the source made its calls, unless noted: active means hit-call score of the fitted dose curve at least 0.9, where 1 is the maximum; inactive means score below 0.9.

Key:
[1] = CCTE_Shafer_MEA_acute_LDH: CCTE's Lactate Dehydrogenase Assay for Cytotoxicity in the Neural Acute Assay, Shafer Lab (AID 2284086; active means hit-call score of the fitted dose curve at least 0.9, where 1 is the maximum;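 further: active means LDH release rises above DMSO vehicle level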)
Summary of the method: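 Cytotoxicity readout: spectrophotometric LDH activity in supernatant of rat primary cortical neurons, post-plating day 13 or 15, sampled after 40 min compound exposure; signal gain relative to DMSO baseline.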

[2] = CCTE_Shafer_MEA_dev_mutual_information_norm: CCTE's Neural Network Formation Assay for Mutual Information Normalization, Shafer Lab (AID 2284091);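 on AC50: mutual information between electrodes summarised as area under curve across four recording days; potency is for a decrease in mutual information relative to DMSO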
Summary of the method: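 Shared information across electrodes, tracked on days 5, 7, 9 and 12 of network development and collapsed as trapezoidal area under the curve. Rat cortical cultures were treated continuously from plating, with treatment renewed at feeds on DIV 5 and 9; DMSO baseline, negative-direction fit.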

[3] = CCTE_Shafer_MEA_dev_correlation_coefficient_mean: CCTE's Neural Network Formation Assay for Mean Correlation Coefficient, Shafer Lab (AID 2284093);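 on AC50: well mean pairwise spike train correlation integrated as AUC over recording days 5 to 12; potency fitted for loss of correlation relative to DMSO vehicle wells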
Summary of the method: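 Spontaneous activity recorded on days 5, 7, 9 and 12 post-plating; pairwise spike correlations are averaged across active electrodes and collapsed to an area-under-curve. Rat cortical cultures are dosed from plating through 12 days, with compound renewed at media changes.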

[4] = IUF_NPC1b_proliferation_BrdU_72hr: Leibniz Research Institute for Environmental Medicine (IUF) 72-hour Neural Progenitor Cell Bromodeoxyuridine (BrdU) Proliferation Assay (NPC1b) (AID 2284207)
Summary of the method: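 Human fetal cortex-derived (GW 16-19) neural progenitor spheres, 0.25-0.35 mm, one per well in EGF/FGF proliferation medium, exposed to compound for 72 h at 37C, pH 7.2-7.6. BrdU incorporation over the final 16 h read by luminescence ELISA, relative to DMSO.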

[5] = IUF_NPC1a_proliferation_area_72hr: Leibniz Research Institute for Environmental Medicine (IUF) 72-hour Neural Progenitor Cell Proliferation Area Assay (NPC1a) (AID 2284208)
Summary of the method: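 hNPC spheres (human fetal cortex, GW 16-19), one per poly-Hema U-bottom well; EGF+FGF medium; dosed day 0, no re-dosing; 72 h, 37C, 5% CO2; phase-contrast sphere area; DMSO = baseline; minus-GF = positive ctrl.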

[6] = IUF_NPC1_viability_72hr: Viability Assessment at 72 hours in the Leibniz Research Institute for Environmental Medicine (IUF) Neural Progenitor Cell Proliferation Assay (NPC1) (AID 2284209)
Summary of the method: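 Three-day continuous exposure of human neural progenitor spheres under EGF/FGF-driven proliferation; cell viability scored by alamar blue signal versus DMSO.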

[7] = CCTE_Mundy_HCI_Cortical_Synap_Neur_Matur_NeuriteSpotCountPerNeuriteLength: CCTE's Synaptogenesis and Neurite Maturation Assay in rat cortical cells for Neurite Spot Count per Neurite Length, Mundy Lab (AID 2284210)
Summary of the method: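 Synaptophysin spots per unit neurite length, measured by automated imaging of MAP2/synaptophysin/Hoechst-stained neurons. Cultures from rat cortex received chemical at DIV 7 with media change through DIV 12; glial growth arrested by AraC at DIV 5; DMSO baseline.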

[8] = CCTE_Mundy_HCI_Cortical_Synap_Neur_Matur_BPCount: CCTE's Synaptogenesis and Neurite Maturation Assay in rat cortical cells for Branch Point Count, Mundy Lab (AID 2284211)
Summary of the method: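 In this multiplexed morphology assay, cortical cells from rat receive chemicals at DIV 7 and are fixed at DIV 12, then immunostained and imaged; branch points are counted, with DMSO as baseline.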

[9] = CCTE_Mundy_HCI_Cortical_NOG_NeuriteCount: CCTE's Neurite Outgrowth Assay in rat cortical cells for Neurite Count, Mundy Lab (AID 2284212);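 further: cells fixed about two days after chemical exposure began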
Summary of the method: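 Rat cortical primary cells; compound added 2 h post-plating, 1/10 dilution of working solution. Anti-betaIII-tubulin/AF488 ICC; ArrayScan neurite count vs DMSO.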

[10] = CCTE_Mundy_HCI_Cortical_NOG_NeuriteLength: CCTE's Neurite Outgrowth Assay in rat cortical cells for Neurite Length, Mundy Lab (AID 2284213);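 on AC50: neurites imaged about 48 to 50 h after chemical exposure began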
Summary of the method: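 First, rat primary cortical cells were plated and, 2 h later, given test chemical as a 1/10 dilution. Finally, βIII-tubulin immunostaining enabled automated imaging of neurite length.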

[11] = CCTE_Mundy_HCI_Cortical_Synap_Neur_Matur_NeuriteLength: CCTE's Synaptogenesis and Neurite Maturation Assay in rat cortical cells for Neurite Length, Mundy Lab (AID 2284214)
Summary of the method: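 DMSO-normalised neurite length, from high-content imaging of anti-MAP2-stained rat cortical cells fixed at DIV 12. Glia were suppressed with AraC (DIV 5) before chemical exposure from DIV 7.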

[12] = CCTE_Mundy_HCI_Cortical_Synap_Neur_Matur_NeuriteSpotCountPerNeuron: CCTE's Synaptogenesis and Neurite Maturation Assay in rat cortical cells for Neurite Spot Count per Neuron Count, Mundy Lab (AID 2284215)
Summary of the method: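 Read-out: neurite-associated synaptophysin puncta per neuron, imaged by high-content analysis after MAP2, synaptophysin and Hoechst staining. Rat primary cortical cultures, dosed DIV 7 through DIV 12; DMSO served as baseline.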

[13] = CCTE_Mundy_HCI_Cortical_Synap_Neur_Matur_SynapseCount: CCTE's Synaptogenesis and Neurite Maturation Assay in rat cortical cells for Synapse Count, Mundy Lab (AID 2284218)
Summary of the method: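 Endpoint: synapses/neuron by HCI (synaptophysin puncta on MAP2-labelled neurites, Hoechst nuclei). Rat primary cortical cells, AraC DIV 5, dosed DIV 7, fixed DIV 12; DMSO negative control.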

[14] = CCTE_Mundy_HCI_Cortical_Synap_Neur_Matur_NeuriteCount: CCTE's Synaptogenesis and Neurite Maturation Assay in rat cortical cells for Neurite Count, Mundy Lab (AID 2284222)
Summary of the method: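 Rat primary cortical cells; AraC added at DIV 5, chemicals dosed with media change at DIV 7 through DIV 12. MAP2/synaptophysin/Hoechst immunostaining, high-content imaging of neurite number; fitted relative to DMSO.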

[15] = UKN2_HCS_IMR90_neural_migration: University of Konstanz (UKN) Leist Lab Neural Crest Cell Migration Assay in human induced IMR90 Pluripotent Stem Cells (UKN2) (AID 2284204); conditions: actives raise or lower the signal
Summary of the method: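 High-content imaging of calcein-AM and Hoechst stained cells quantifies migration into a stopper-defined gap after 24 h compound exposure. Neural crest cells from IMR90 iPSC migrated 24 h in EGF/FGF N2-S medium before dosing; DMSO baseline.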

[16] = UKN4_HCS_LUHMES_neurite_outgrowth: University of Konstanz (UKN) Leist Lab Neurite Outgrowth Assay in human LUHMES cells (UKN4) (AID 2284206); conditions: actives raise or lower the signal
Summary of the method: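 Neurite area in dopaminergic-model LUHMES neurons is measured by high-content imaging of calcein-AM after 24 h treatment starting shortly after day-2 replating; Hoechst staining tracks viability.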

[17] = CCTE_Mundy_HCI_hN2_NOG_NeuriteCount: CCTE's Neurite Outgrowth Assay in human hN2 cells for Neurite Count, Mundy Lab (AID 2284219; active means hit-call score of the fitted dose curve at least 0.9, where 1 is the maximum)
Summary of the method: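 In this morphology assay, hNP1-derived neurons received test chemical 2 h post-plating and were fixed two days later in warm paraformaldehyde/sucrose containing Hoechst 33342. Neurites, labelled by rabbit anti-βIII-tubulin (1:800) and Alexa Fluor-488 (1:500), were counted automatically.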

[18] = CCTE_Mundy_HCI_hN2_NOG_NeuriteLength: CCTE's Neurite Outgrowth Assay in human hN2 cells for Neurite Length, Mundy Lab (AID 2284220; active means hit-call score of the fitted dose curve at least 0.9, where 1 is the maximum)
Summary of the method: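 Plate hNP1-derived neurons, then add chemical 2 h later as a 1/10 dilution. Stain with anti-βIII-tubulin then Alexa Fluor-488 secondary, and image automatically to measure neurite length.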

[19] = TAMU_PeakParms_SingleDonor1434_Chronotropy: Texas A&M University (TAMU) 1.5-hr Human Induced Pluripotent Stem Cell (iPSC)-derived Cardiomyocytes Calcium (Ca+2) Flux Assay for Cardiotoxicity: Chronotropy (changes in peak frequency) (AID 2284217); conditions: actives raise or lower the signal
Summary of the method: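 iPSC-derived cardiomyocytes (single donor 1434) dosed at 0.2, 1, 10 and 100 uM in 0.5% DMSO for 1.5 h at 37C; Ca2+ dye fluorescence gave average beat frequency. Zero-beat points removed; bidirectional fit versus DMSO, POD as EC05.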

Measured: AC50

C[Si](Cn1cncn1)(c1ccc(F)cc1)c1ccc(F)cc1
active: [2] 1.61 µM
inactive: [1] | [3]

CCOP(=S)(OCC)Oc1cc(C)nc(C(C)C)n1
inactive: [2] | [3] | [4] | [5] | [6] | [7] | [9] | [10] | [12] | [13] | [14]
active: [2] 50 µM | [3] 50 µM | [8] 50 µM | [11] 50 µM

CON=C(C(=O)OC)c1ccccc1CON=C(C)c1cccc(C(F)(F)F)c1
active: [2] 671 nM and 812 nM | [3] 941 nM and 501 nM | [15] 15.2 µM | [5] 9.57 µM | [6] 32.8 µM | [7] 0.489 µM | [8] 0.446 µM | [9] 1.2 µM | [10] 1.14 µM | [11] 0.954 µM | [12] 0.32 µM | [13] 0.664 µM | [14] 1.24 µM
inactive: [1] | [4]

CNC(=O)ON=C(SC)C(=O)N(C)C
inactive: [1]

CCOP(=S)(OCC)SCCSCC
not listed: [15] | [16] | [17] | [18] | [19]
inactive: all other assays above

CN1COCN(Cc2cnc(Cl)s2)C1=N[N+](=O)[O-]
not listed: [15] | [16] | [17] | [18] | [19]
inactive: all other assays above

C[N+]1(C)CCCCC1
not listed: [15] | [16] | [17] | [18] | [19]
inactive: all other assays above

CC(C)=CC1C(C(=O)OCN2C(=O)C3=C(CCCC3)C2=O)C1(C)C (configuration not stated)
inactive: [1] | [2] | [3]

CSC1=N[C@@](C)(c2ccccc2)C(=O)N1Nc1ccccc1
not listed: [15] | [16] | [17] | [18] | [19]
inactive: all other assays above

CC1=NNC(=O)N(/N=C/c2cccnc2)C1
not listed: [15] | [16] | [17] | [18] | [19]
inactive: all other assays above

CCOC(=O)CC(SP(=O)(OC)OC)C(=O)OCC (configuration not stated)
active: [6] 1.06 µM
not listed: [1] | [19]
inactive: all other assays above

CCCOCC(=Nc1ccc(Cl)cc1C(F)(F)F)n1ccnc1
inactive: [1]

CC(=NC#N)N(C)Cc1ccc(Cl)nc1
active: [4] 0.385 µM
not listed: [1] | [17] | [18] | [19]
inactive: all other assays above

Cc1ccn2nc(S(=O)(=O)Nc3c(F)cccc3F)nc2n1
inactive: [1]

C=C(C)[C@H]1Cc2c(ccc3c2O[C@@H]2COc4cc(OC)c(OC)cc4[C@@H]2C3=O)O1
active: [2] 0.00709 µM | [3] 14.5 nM and 16.1 nM | [4] 0.0427 µM | [5] 756 nM and 41.6 nM | [6] 0.329 µM | [9] 0.053 µM | [10] 0.0253 µM
inactive: [1] | [4] | [6] | [19]
